In PubChem BioAssay (EPA / NIEHS):
The source made the active and inactive calls. The calls were made as follows: active = hit-call score of the fitted dose curve at least 0.9, where 1 is the maximum; inactive = score below 0.9.

read-out: ABC Transporter (ABCC3), ABCC3 (gene 8714); assay: LTEA_HepaRG_ABCC3: Life Technologies and Expression Analysis (LTEA) Assay for ABC Transporter (ABCC3) using HepaRG (AID 2283462); settings: mRNA level, 48 h; actives raise or lower the signal
Procedure: LTEA_HepaRG is a cell based, multiplexed-readout assay that uses HepaRG, a human liver cell line, with measurements taken at 48 hours after chemical dosing on a 96-well plate.LTEA_HepaRG_ABCC3 is one of 102 assay component(s) measured in the LTEA HepaRG cell culture assay. It is a marker of NR mediated transport.Data from the assay component LTEA_HepaRG_ABCC3 was analyzed into 1 endpoint. This assay endpoint, LTEA_HepaRG_ABCC3, was analyzed with bidirectional fitting relative to DMSO as the negative control and baseline of activity. Using a type of inducible reporter, measures of mRNA induction for gain or loss-of-signal activity can be used to understand regulation of transcription factor activity. To generalize the intended target to other relatable targets, this assay endpoint is annotated to the transporter intended target family, where the subfamily is ABC transporter.
A total of 1060 chemcials from the ToxCast library were tested in eight-point concentration-response experiments. Cell culture and cytotoxicity assays were conducted at Thermo Fisher Scientific's Custom Services facility (Madison, WI). A single lot of human HepaRG cells (Thermo Fisher Scientific, Frederick, MD) was used for the cell culture experiments. 96-well format collagen type I coated plates of human HepaRG cells were prepared using established methods. Briefly, cryopreserved HepaRG cells were thawed, plated at a density of approximately 100,000 cells/well in HepaRG Thaw, Plate, and General Purpose media (HPRG770, Thermo Fisher Scientific), and incubated for 48 hours. 0.5% DMSO was selected as vehicle control to balance the requisite need of DMSO in HepaRG cultures to maintain differentiation (for example, baseline metabolism, proportions of hepatocytes vs. cholangiocytes), while enabling further hepatic receptor pathway activation (for example, PXR and CAR) in response to chemical exposure. 48 hours after plating, the culture medium was replaced with HepaRG Serum-Free Incudtion Media. Cells were exposed to each test chemical in duplicate and maintained in CO2 incubators for another 48 hours. Chemical plates were thawed to room temperature and 200x concentrations of treatment groups were prepared. 8-point conentration-reponse curves were made with the highest exposure at 100 uM, followed by half-log dilutions, all in 0.5% DMSO. Each test plate contained variouse controls, induction positive controls (1mM phenobarbital), cytotoxicity positive controls ([…] aflatoxin B1), vehicle controls (0.5% DMSO), and total lysis controls (0.5% DMSO). Cell morphology images were taken using an Essen IncuCyte FLR automated microscope, with six 96-well plates imaged in about 24 minutes. Images were captured and exported and JPEG files. Spent culture media was transfered to black-well plates for the LDH assay, and remaining media was sorted at -80 C for later use. Cells were treated with RLT buffer and frozen until shipped for gene expression analysis. Total RNA was isolated from the cell suspension in 75 uL of Buffer RLT (Qiagen, Germantown, MD 20874) by Quintiles/Expression Analysis (Durham, NC) using a custom isolation procedure. Total RNA from each plate well was transferred to a preamplification plate. Fluidigm's 96.96 Dynamic ArrayTM (Fluidigm, Amsterdam, the Netherlands) technology was used for gene expression analyses by quantitative reverse transcription polymerase chain reaction (qRT-PCR, performed by Quintiles/Expression Analysis, Durham, NC)89. Standard TaqManTM Assays (Applied Biosystems/ThermoFisher Scientific, Foster City, CA) were used to assess the expression of 93 genes selected based on their selectivity and sensitivity to important hepatic receptors known to be modulated by environmental chemicals; importance in human hepatocyte functionality; and hepatotoxicity. […]

Compound	outcome	AC50
Cc1[nH]c(=O)n(C(C)(C)C)c(=O)c1Cl	inactive	
O=S(=O)(O)C(F)(F)C(F)(F)C(F)(F)C(F)(F)C(F)(F)C(F)(F)C(F)(F)C(F)(F)F	inactive	
OCCOc1ccccc1	inactive	
COP(=O)(OC)OC=C(Cl)Cl	inactive	
O=[N+]([O-])/N=C1\NCCN1Cc1ccc(Cl)nc1	inactive	
CC1(c2ccc(Oc3ccccc3)cc2)OC(=O)N(Nc2ccccc2)C1=O (stereo not given)	inactive	
CC(C)(C)C(O)C(Oc1ccc(Cl)cc1)n1cncn1 (stereo not given)	inactive	
O=C(NC(=O)c1c(F)cccc1F)Nc1ccc(OC(F)(F)C(F)OC(F)(F)F)c(Cl)c1 (stereo not given)	inactive	
COP(=S)(OC)Oc1ccc([N+](=O)[O-])cc1	inactive	
CC(C)OC(=O)Nc1cccc(Cl)c1	inactive	
CCOC1Oc2ccc(OS(C)(=O)=O)cc2C1(C)C (stereo not given)		66.7 µM (active)
O=S1OCC2C(CO1)C1(Cl)C(Cl)=C(Cl)C2(Cl)C1(Cl)Cl (stereo not given)	inactive	
O=C(O)C(F)(F)C(F)(F)C(F)(F)C(F)(F)C(F)(F)C(F)(F)C(F)(F)F	inactive	
CCN(CC)C(=O)SCc1ccc(Cl)cc1	inactive	
C[C@H]1[C@H](c2ccc(Cl)cc2)SC(=O)N1C(=O)NC1CCCCC1	inactive	
N#CN	inactive	
Oc1ccc(Cl)cc1Cc1ccccc1	inactive	
CNC(=O)CSP(=S)(OC)OC	inactive	
C#CCN1C(=O)COc2cc(F)c(N3C(=O)C4=C(CCCC4)C3=O)cc21	inactive	
O=C(O)CCCOc1ccc(Cl)cc1Cl	inactive	

Compound	outcome	AC50
ClC1C(Cl)C(Cl)C(Cl)C(Cl)C1Cl (stereo not given)	inactive	
CCOCN(C(=O)CCl)c1c(C)cccc1CC	inactive	
O=C1c2ccccc2C(=O)N1SC(Cl)(Cl)Cl	inactive	
CC1(C)C(C=C(Cl)Cl)C1C(=O)OC(C#N)c1ccc(F)c(Oc2ccccc2)c1 (stereo not given)	inactive	
CNC(=O)/C=C(\C)OP(=O)(OC)OC	inactive	
N#Cc1c(Cl)c(Cl)c(Cl)c(C#N)c1Cl	inactive	
CNC(=O)Oc1cccc(N=CN(C)C)c1	inactive	
CCC(C)Nc1c([N+](=O)[O-])cc(C(C)(C)C)cc1[N+](=O)[O-] (stereo not given)	inactive	
CCCN(CCOc1c(Cl)cc(Cl)cc1Cl)C(=O)n1ccnc1	inactive	
CC(C)N(C(=O)COc1nnc(C(F)(F)F)s1)c1ccc(F)cc1	inactive	
O=[N+]([O-])c1c(Cl)c(Cl)c(Cl)c(Cl)c1Cl	inactive	
CCC(C)(NC(=O)c1cc(Cl)c(C)c(Cl)c1)C(=O)CCl (stereo not given)		65.3 µM (active)
Oc1cc(Cl)ccc1Oc1ccc(Cl)cc1Cl	inactive	
CNC(=O)Oc1ccccc1OC(C)C	inactive	
CC[C@H](C)[C@H]1O[C@]2(C=C[C@@H]1C)C[C@@H]1C[C@@H](C/C=C(\C)[C@@H](O[C@H]3C[C@H](OC)[C@@H](O[C@H]4C[C@H](OC)[C@@H](O)[C@H](C)O4)[C@H](C)O3)[C@@H](C)/C=C/C=C3\CO[C@@H]4[C@H](O)C(C)=C[C@@H](C(=O)O1)[C@]34O)O2 (tested in a mixture with another compound)		46.5 µM (active)
O=C(O)COc1ccc(Cl)cc1Cl	inactive	
Clc1ccccc1-c1nnc(-c2ccccc2Cl)nn1	inactive	
CC(C)(C)C(O)/C(=C\c1ccc(Cl)cc1Cl)n1cncn1 (stereo not given)	inactive	
CN1CSC(=S)N(C)C1	inactive	
CCC(C)(C)C(=O)OC1=C(c2ccc(Cl)cc2Cl)C(=O)OC12CCCCC2	inactive	
